Source: PubChem BioAssay (Tox21)
A number with no mark means an inactive call. Active and inactive are the calls of the source. The call rests on the fitted dose curve.

Biological target: Gonadotropin-releasing hormone receptor (Homo sapiens) (UniProt P30968)
Experiment: Human gonadotropin-releasing hormone receptor (GnRHR) small molecule agonists, calcium flux assay in GnRHR-HEK293 cells (AID 1920063); further: nearly all actives have a fitted effect of over 35% in size
Conditions: calcium flux fluorescence, agonist mode; series mostly up to 57.6 µM; activity change: at the top concentration
Text: National Center for Advancing Translational Sciences [NCATS]
Division of Preclinical Innovation [DPI]
U.S. Environmental Protection Agency [EPA]
National Institutes of Environmental Health Sciences [NIEHS]
National Toxicology Program [NTP]
U.S. Food and Drug Administration [FDA]
Gonadotropin-releasing hormone receptor (GnRHR) is a G-protein-coupled receptor (GPCR) and acts (through phospholipase C) to increase intracellular inositol trisphosphate and then release intracellular calcium stores. Cell-based GnRHR-Hek293 calcium influx assay is using HEK293 cells that have been genetically engineered to express the human GnRHR, which activity can be measured by calcium signaling. A compound/drug can activate (agonist) GnRHR that can be monitored by levels of intracellular calcium.
GnRHR-HEK293 cells developed by Codex Corp contain human GnRHR reporter gene, which was stably integrated into HEK 293 cells. The compound activation can be detected by fluorescence intensity via calcium flux assay. This cell line has been used to screen the Tox21 10K compound library to identify GnRHR agonists.
GnRHR-Hek293 cells were dispensed at 1500cells/4uL/well in 1536-well black wall/clear bottom plates using a multidrop dispenser. After the assay plates were incubated at a 37 C/5% CO2 incubator for 18 hours, 4 uL of Calcium Dye Solution was added to each well. The plates were incubated at 37 C for 1 hour. For agonist mode, 23 nL of compounds dissolved in DMSO, positive controls or DMSO only was transferred to the assay plate by a pin tool station. The fluorescence intensity in the plates was measured using FDSS 7000EX kinetic plate reader with a filter set of Ex/Em=480/540 for 3 min at 1 sec intervals. Each test compound was measured at 15 concentrations and in triplicates.
On the % scale 0 is the no-effect control and ±100 the full control effect; potency means the concentration at half of the fitted maximal effect.

Chain of Gonadotropin-releasing hormone receptor (Homo sapiens) (P30968 whole entry, looked up): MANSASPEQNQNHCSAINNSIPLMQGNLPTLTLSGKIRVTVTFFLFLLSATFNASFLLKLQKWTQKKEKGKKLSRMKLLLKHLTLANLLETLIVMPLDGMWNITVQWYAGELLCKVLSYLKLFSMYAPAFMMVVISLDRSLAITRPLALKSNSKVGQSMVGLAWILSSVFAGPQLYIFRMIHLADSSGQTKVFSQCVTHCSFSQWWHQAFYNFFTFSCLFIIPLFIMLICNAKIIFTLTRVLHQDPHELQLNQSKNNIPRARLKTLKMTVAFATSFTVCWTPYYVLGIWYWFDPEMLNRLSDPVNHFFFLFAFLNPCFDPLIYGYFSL

For O=C(N[C@@H]1N=C(c2ccccc2F)c2cccc3c2N(CC3)C1=O)c1cc2ccccc2[nH]1, the Potency was 4.25 µM (active).
With CC(C)(C)c1cc(O)ccc1O the Potency was “inactive”.

Point of comparison: COC(=O)c1ccccc1S(=O)(=O)NC(=O)N(C)c1nc(C)nc(OC)n1, “activity change” value -0.109%. Against it:
- N#CCCl — lower, -2.41%
- COC(N)=O — higher, 0.359%
- O=C(C(Cl)(Cl)Cl)C(Cl)(Cl)Cl — lower, -0.464%
- CNC(=O)/C=C(\C)OP(=O)(OC)OC — lower, -0.875%
- CCN[C@@H](C)Cc1ccccc1 — lower, -0.188%
- Cc1nc(N)nc(N)n1 — higher, 1.09%
- O=C(O)C(F)(F)C(F)(F)C(F)(F)C(F)(F)C(F)(F)C(F)(F)C(F)(F)C(F)(F)C(F)(F)F — lower, -1.09%
- CN=CNc1ccc(C)cc1C — higher, -0.1%
- O=S1(=O)OC(c2cc(Br)c(O)c(Br)c2)(c2cc(Br)c(O)c(Br)c2)c2ccccc21 — lower, -0.223%
- N=C(N)[Se] — higher, -0.0381%
- C#CC(C)(C)O — lower, -0.138%
- C=CCc1ccc(OC(=O)Cc2ccccc2)c(OC)c1 — lower, -0.52%
- CCc1nn(C)c(C(=O)NCc2ccc(C(C)(C)C)cc2)c1Cl — higher, 3.11%
- CN(C1CCCCC1)C1CCCCC1 — lower, -0.277%
- [Cl-].[Cl-].[Cl-].[Yb+3] — lower, -1.3%
- O=[N+]([O-])c1cc(C(F)(F)F)c(Cl)c([N+](=O)[O-])c1Nc1ncc(C(F)(F)F)cc1Cl — higher, 17.4%
- O=C(O)c1cc(I)cc(I)c1I — higher, 1.27%
- Nc1ccccc1-c1ccccc1 — lower, -1.95%
- CNC(=O)O/N=C(\C)SC — higher, -0.0747%
- [O]=[Cd] — higher, -0.0003%
- Clc1ccc(C2(Cn3cncn3)CC(Br)CO2)c(Cl)c1 (stereo not given) — higher, 7.98%
- N#C/C=C/C#N — lower, -0.834%
- COP(=O)(OC)O/C(=C/Cl)c1cc(Cl)c(Cl)cc1Cl — lower, -0.388%
- CCn1cc[n+](C)c1 (tested in a mixture with another compound) — higher, 1.1%
- COC1=CC(=O)O[C@@H](/C=C/c2ccc3c(c2)OCO3)C1 — lower, -0.468%
- CC(=O)O.CC(=O)O.CC(=O)O.CC(=O)O.CC(=O)O.CC(=O)O.CC(=O)O.O.O.[Cr].[Cr].[Cr] — higher, 2.1%
- CC(C)(C)C(O)/C(=C\c1ccc(Cl)cc1Cl)n1cncn1 (stereo not given) — higher, 12.8%
- CC1CN1P(=O)(N1CC1C)N1CC1C (stereo not given) — lower, -0.534%

For Cc1cccc(Cc2cnc[nH]2)c1C, the “activity change” value was 0.299% [at 26.4 µM, hits give high values].
For COc1ccc(C(=O)N2CCCC2=O)cc1, the “activity change” value was -2.01% [at 26.4 µM, hits give high values].
For O=C1CC[C@@]2(O)[C@H]3Cc4ccc(O)c5c4[C@@]2(CCN3CC2CC2)[C@H]1O5, the “activity change” value was -0.326% [at 26.4 µM, hits give high values].
COc1ccc(CN2CCNCC2)c(OC)c1OC was tested, and the “activity change” value was 0.0419% [at 26.4 µM, hits give high values].
With CCCC(C)C1(CC)C(=O)N=C(S)NC1=O (stereo not given) the “activity change” value was -1.51% [at 26.4 µM, hits give high values].
With CN1C(=O)COc2c(C(=O)NC3CN4CCC3CC4)cc(Cl)cc21 (stereo not given) the “activity change” value was -0.574% [at 26.4 µM, hits give high values].
C[C@]12CC[C@@H]3c4ccc(OC(=O)N(CCCl)CCCl)cc4CC[C@H]3[C@@H]1CC[C@@H]2O was tested, and the “activity change” value was -0.703% [at 26.4 µM, hits give high values].
For COc1ccccc1N1CCNCC1, the “activity change” value was 6.51% [at 26.4 µM, hits give high values].
For CC#C[C@]1(O)CC[C@H]2[C@@H]3C[C@H](C)C4=CC(=O)CC[C@]4(C)[C@H]3CC[C@@]21C, the “activity change” value was 0.892% [at 26.4 µM, hits give high values].
